Screening data as filed in PubChem BioAssay.
Compounds with a hit are over-represented: about 5.7% of the library has one in this group of screens.
Giardia killer = Giardia lamblia killing; Giardia lamblia trophozoite viability; activity change, % at 7.66 µM, hits read low; 340,000 compounds, 0.15% hits; in the data active = activity change below about -80%; inconclusive = between about -30% and that limit;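 also: parasites exposed to compound for two days anaerobically before the ATP read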
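Luminescence from cellular ATP indicates surviving trophozoites (100 cells/well) following 48 hrs anaerobic compound treatment at 37 deg C; signal develops 15-30 min at room temperature.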
A549 viability = A549 cytotoxicity, counter-screen for Nrf2 inhibitors. A549 ARE-Fluc cells, CellTiter-Fluor viability, 18-24 h. Potency, µM (doses to about 46 µM), for inactives: at the top dose activity change, negative = cytotoxicity, usual class: inhibitors. 390,000 compounds, 0.16% hits. AID 504648; also: potency is read from the fitted curve at half-maximal effect
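Cytotoxicity counterscreen: CellTiter-Fluor fluorescence was measured in A549 ARE_Fluc cells after 18-24 h of compound exposure in a concentration series. The subsequent BugLite luminescent read reports ARE-luciferase activity.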
Nrf2 inh = Nrf2 pathway inhibition. A549 ARE-Fluc reporter, luciferase luminescence, 18-24 h. Potency, µM (titrated, usually from 46 µM), without a hit: top-dose activity change, negative = inhibition, hits mostly inhibitors. 360,000 compounds, 2.1% hits; also: potency is read from the fitted curve at half-maximal effect; nearly all actives have a fitted effect of over 60% in size
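A549 ARE_Fluc cells, 5000/well, 5% FBS OPTI-MEM; compounds in dose-response, 18-24 h at 37 °C/5% CO2; CellTiter-Fluor viability read (Ex 405/Em 525), then BugLite luciferase luminescence = Nrf2 activity.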
KB-V1 MDR tox = KB-V1 MDR subline cytotoxicity; KB-V1 MDR cells viability, CellTiter-Glo, 72 h; Potency, µM (doses to about 46.1 µM), hits mostly cytotoxic; 400,000 compounds, 3.4% hits; AID 1347076; also: potency is read from the fitted curve at half-maximal effect; nearly all actives have a fitted effect of over 60% in size
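Cytotoxicity via CellTiter-Glo luminescence after 72 h compound exposure at 37 degrees C. Cells: drug-selected KB-V1 line, DMEM phenol-red free plus 10% FBS. Compounds tested at multiple concentrations; normalized data fitted to concentration-effect curves.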
KB-3-1 cytotox = kills parental KB-3-1 adenocarcinoma cells; KB-3-1 viability, CellTiter-Glo ATP luminescence, 72 h; Potency, µM (series often up to 46.1 µM), hits mostly cytotoxic; 400,000 compounds, 1.4% hits; AID 1347075; also: potency is read from the fitted curve at half-maximal effect; nearly all actives have a fitted effect of over 60% in size
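Luminescent ATP read-out (CellTiter-Glo) measures survival of drug-naive KB-3-1 cells after 72 h compound exposure at 37 °C. Titration series was screened from lowest to highest concentration, with DMSO vehicle plates as background controls.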
PI4K2A inh = inhibitors of human PI4K2A; Q9BTU6; purified PI4K2A, ADP-Glo luminescence, 1 h; active compounds read low; activity change, negative = inhibition, % at 76.9 µM; 420,000 compounds, 0.13% hits; AID 1346378; in the data active = activity change below about -50%; inconclusive = mostly about -30% to -49%;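 also: -100% = wells without enzyme as full effect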
Target sequence (Q9BTU6 whole entry, looked up): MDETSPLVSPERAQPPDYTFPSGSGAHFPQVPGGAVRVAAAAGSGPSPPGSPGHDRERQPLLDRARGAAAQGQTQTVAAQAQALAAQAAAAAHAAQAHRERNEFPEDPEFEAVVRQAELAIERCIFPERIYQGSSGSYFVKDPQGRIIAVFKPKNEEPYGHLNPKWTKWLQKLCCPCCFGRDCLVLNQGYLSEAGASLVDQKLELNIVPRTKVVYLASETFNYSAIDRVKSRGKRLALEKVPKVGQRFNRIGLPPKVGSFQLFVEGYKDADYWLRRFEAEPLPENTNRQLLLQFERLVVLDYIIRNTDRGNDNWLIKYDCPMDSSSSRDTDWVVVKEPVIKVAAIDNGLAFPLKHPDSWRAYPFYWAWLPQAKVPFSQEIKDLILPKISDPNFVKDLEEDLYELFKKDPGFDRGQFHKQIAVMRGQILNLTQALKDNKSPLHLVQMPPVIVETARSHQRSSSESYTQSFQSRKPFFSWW
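Compounds are screened against recombinant PI4K2A using PI as substrate and ATP, the latter dispensed at 300 microM. Reactions run one hour at ambient temperature before ADP-Glo detection; full inhibition defined by wells lacking enzyme.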
* marks the source's active call; other numbers are inactive results. Unless noted, calls follow the shape of the dose curve; as a rule, active = well fitted curve in the direction sought with a large enough effect; inconclusive = small, poorly fitted or top-dose-only effect, or another doubt; inactive = no such curve, though single readings can be large; an effect the other way counts as inactive or inconclusive. Unless noted, % is scaled to controls: 0 for no effect and ±100 for the full control effect.

Results for O=C(NC1CCN(Cc2ccccc2)CC1)c1cccc(S(=O)(=O)Nc2ccc(SC(F)F)cc2)c1 ?
Giardia killer: -14; A549 viability: inconclusive; Nrf2 inh: 16µM*; KB-V1 MDR tox: inactive; KB-3-1 cytotox: inconclusive; PI4K2A inh: -5

How did Clc1ccc(-c2nnc(SCc3cccc4ccccc34)n2Cc2ccco2)cc1 do in these assays?
PI4K2A inh: -2

Results for Cc1ccc(C2CN=NC23CCc2ccccc2C3=O)cc1 (centres undefined) ?
Giardia killer: -6; A549 viability: 1%; Nrf2 inh: inconclusive; KB-V1 MDR tox: inactive; KB-3-1 cytotox: inactive; PI4K2A inh: -10

What do the screens show for `Brc1ccc2c(c1)OCCOCCOCCOCCOCCO2`?
Giardia killer: 9; A549 viability: -2%; Nrf2 inh: -9%; KB-V1 MDR tox: inactive; KB-3-1 cytotox: inactive; PI4K2A inh: -1

What do the screens show for `CC(=O)Nc1ccccc1C(=O)C(=O)Nc1ccc(C)c(C)c1`?
Giardia killer: 3; A549 viability: 0%; Nrf2 inh: -24%; KB-V1 MDR tox: inconclusive; KB-3-1 cytotox: inactive; PI4K2A inh: 7

What do the screens show for `CCC(C)(C)n1nnnc1C(c1cc2cc(OC)ccc2[nH]c1=O)N1CCc2ccccc21` (centres undefined)?
Giardia killer: -2; A549 viability: -12%; Nrf2 inh: -23%; KB-V1 MDR tox: 18µM*; KB-3-1 cytotox: inconclusive; PI4K2A inh: 1

How did COc1ccc(-c2cc(NC=O)c3ncc(-c4ccc(OC)c(OC)c4)n3c2)c(OC)c1 do in these assays?
KB-V1 MDR tox: 1.2µM*; KB-3-1 cytotox: 0.65µM*; PI4K2A inh: -7

What do the screens show for `CCc1ccc(-c2nc(CN3CCCC(C(=O)NCCc4ccc(OC)c(OC)c4)C3)c(C)o2)cc1` (centres undefined)?
Giardia killer: 7; A549 viability: -15%; Nrf2 inh: inconclusive; KB-V1 MDR tox: 2.3µM*; KB-3-1 cytotox: 23µM*; PI4K2A inh: -1

How did Cc1[nH][nH]c(=O)c1C(c1c(C)[nH][nH]c1=O)c1cn(Cc2ccc(F)cc2)c2ccccc12 do in these assays?
Giardia killer: -8; A549 viability: -2%; Nrf2 inh: -3%; KB-V1 MDR tox: inconclusive; KB-3-1 cytotox: inconclusive; PI4K2A inh: -27

Results for Cc1cc(NC(=O)NC2(C(F)(F)F)Oc3ccc(Cl)cc3O2)no1 (centres undefined) ?
Giardia killer: -3; A549 viability: -13%; Nrf2 inh: 0%; KB-V1 MDR tox: 18µM*; KB-3-1 cytotox: inconclusive; PI4K2A inh: -5

How did O=C(Nc1ccc(-c2nc3cc(Cl)ccc3o2)cc1)C1CCCO1 (centres undefined) do in these assays?
Giardia killer: 5; A549 viability: -10%; Nrf2 inh: inconclusive; KB-V1 MDR tox: 10µM*; KB-3-1 cytotox: inactive; PI4K2A inh: 4

How did CCOC(=O)c1cnc2c(ccc3ccccc32)c1Nc1ccc(OC)c(OC)c1 do in these assays?
A549 viability: -10%; Nrf2 inh: 12%; KB-V1 MDR tox: inconclusive; KB-3-1 cytotox: 7.3µM*; PI4K2A inh: -15

What do the screens show for `CCN(CC)S(=O)(=O)c1ccc(OC)c(NC(=O)c2ccc([N+](=O)[O-])cc2)c1`?
Giardia killer: 8; A549 viability: 4%; Nrf2 inh: -1%; KB-V1 MDR tox: inactive; KB-3-1 cytotox: inactive; PI4K2A inh: 7

What do the screens show for `S=C(Nc1ccc(Cl)cc1Cl)Nc1ccccc1Oc1ccccc1`?
Giardia killer: 6; A549 viability: 2%; Nrf2 inh: -21%; KB-V1 MDR tox: inactive; KB-3-1 cytotox: inactive; PI4K2A inh: 2

Results for CCc1nc(N2CCN(C(=O)CCl)CC2)c2c3c(sc2n1)CC(C)CC3 (centres undefined) ?
Giardia killer: 9; A549 viability: -5%; Nrf2 inh: 1%; KB-V1 MDR tox: inconclusive; KB-3-1 cytotox: inconclusive; PI4K2A inh: 16

What do the screens show for `Cc1cccc(NC(=O)c2sc3nc(-c4ccccc4)cn3c2C)c1C`?
A549 viability: 3%; PI4K2A inh: -1
